Consider 38 sequences from the OligoGym collection.
Further: reference of the scale not given here.

For one experiment, the target named is P2RY8. The experiment is described as follows: pooled miR-30 sensor sort-seq; sequence = guide strand. As to conditions: shRNA.
In turn, TTGATCATGAAGATGACCGACG yielded a sensor-assay potency score (higher = more potent) of -0.289.
Take TTGAGGACGTCGAAGCAGGTGA: the sensor-assay potency score (higher = more potent) was -0.556.
Regarding TTGCTTTCTAGGGTTCAGCTTT, the sensor-assay potency score (higher = more potent) was -0.874.
Still for that read-out and setting: under TTTCACTCAAAGCTCAACCAGT stands 0.0389; under TGGAACAGTCTAGAGAAGCAGG, -1.38.
On the same count and under the same terms, under TCAACCAGTGAACAGACTGAGT stands -1.22.
Consider TTCAGCTTTGGAACAGTCTAGA, for which the sensor-assay potency score (higher = more potent) was -0.295.
The sequence TTTTCCATCTTAAAACATGTGT had a sensor-assay potency score (higher = more potent) of -0.223.
TACACGTGGTAGTAGCTCTTGC had a sensor-assay potency score (higher = more potent) of -0.559.
Still for that read-out and setting: under TTCATTACTAAACCATCTCTGT stands -0.448.
Still for that read-out and setting: under TACTGTGAAGATGCTACTCTGA stands -0.29.

The target of a further experiment is P4HA2. The experiment is described as above. As to conditions: shRNA.
In the case of TTTAGGTTTTGCGATCTCCTTG, the sensor-assay potency score (higher = more potent) was -0.309.
On to TATCTCGTCCTCATCAGTGGGG, for which the sensor-assay potency score (higher = more potent) came to 0.413.
The same measure, in the same setting: with TAGACAGCTAACTCTGCTGCAG the figure was -0.415; with TTGTACCAGAACACAGCTGTAC, -0.305.
On the same count and under the same terms, under TTAAGAAACGTCGCTAACCTAT stands -0.763; under TTGCAACCTGTAACAATTCTGC, -0.407.
Still for that read-out and setting: with TTCTACATCACTCATGTAGTTA the figure was -0.685.
Sequence TTAGGTTTTGCGATCTCCTTGA yielded a sensor-assay potency score (higher = more potent) of 0.73.
Still for that read-out and setting: under TTGCCTGGTACTTGGTTCCTGG stands -0.843; under TTAACGTTTTTTCTCTCTCTTC, -0.749.
On the same count and under the same terms, under TTATTGGAGACCCACTTGCAGC stands -1.45; under TAATCTTGGAAAGCTTGGCTTC, -0.909.

In a further experiment the target is P4HB. The experiment is described as above. Particulars: shRNA.
As to TTGTAATCAATGACCGTCCTGT, the sensor-assay potency score (higher = more potent) came to 0.492.
Same read-out and setting: under TTCCTGAAGAACTTGATGGTGG stands 0.134.
Still for that read-out and setting: with TTGCAGTGACCACACCATGGGG the figure was -1.18.
With TTGACAGGCTGCTTGTCCCAGT, the sensor-assay potency score (higher = more potent) was -0.656.
Still for that read-out and setting: with TTGGAGAACACGTCACTGTTGG the figure was 0.0264; with TTTGATAAAGTCCAGCAGGTTC, -0.96.
TTGGCAGTCGAGTCCATCTTGG: the sensor-assay potency score (higher = more potent) was -1.06.
Still for that read-out and setting: under TTTCTGATCATCGTCTTCCTCC stands 0.0481.
TATTTGGAGAACACGTCACTGT displayed a sensor-assay potency score (higher = more potent) of -0.00902.
On the same count and under the same terms, with TAGAACTCCACAAAGACGTTTT the figure was -0.145; with TTTCTTAAAACCATCCAGCGTG, -0.457.
The same measure, in the same setting: under TTCACCTCCAAAAATCTTCGGG stands 0.109.

For a further experiment, the target named is PAFAH1B2. The description is as above. Particulars: shRNA.
TTACAGTCCAAAACAAATCTGT displayed a sensor-assay potency score (higher = more potent) of 0.236.
On the same count and under the same terms, with ATGAATTTAAACAACAATCTTC the figure was -0.0238.
On the same count and under the same terms, under TTTCGTGGTTATTTGTTCCTAC stands 0.14.
